Experimental findings from PubChem BioAssay (NCATS) are described below.

Test [1] deals with Glutathione peroxidase 1 (Homo sapiens) (UniProt P07203). The test can be described thus: Primary qHTS Assay for Inhibitors of Recombinant Selenoprotein Glutathione Peroxidase 1 (GPX1) (AID 1845191). Further: nearly all actives have a fitted effect of over 65% in size. In short, it runs like this: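 GR-coupled readout: NADPH consumption tracked by fluorescence, ex 340/em 450 nm, at t=0 and after 15 min at RT. Final mix 10 nM GPX1, 1 mM GSH, 0.5 mM CHP, 0.5 mM NADPH, 100 nM GR, 0.01% BSA, following 30 min enzyme–compound preincubation.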
A general note: In qHTS, concentration-response curves come from the screen itself.

Test [2] deals with Phospholipid hydroperoxide glutathione peroxidase GPX4 (Homo sapiens) (UniProt P36969). The test can be described thus: Primary qHTS Assay for Inhibitors of Recombinant Selenoprotein Glutathione Peroxidase 4 (GPX4) (AID 1845192). Further: nearly all actives have a fitted effect of over 65% in size. The method in brief:
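Steps: GPX4 plus compound, 30 min RT; add GR/GSH/NADPH master mix; start with cumene hydroperoxide; read 340/450 nm fluorescence at 0 and 15 min. Finals were 200 nM GPX4, 1 mM GSH, 0.5 mM CHP, 0.5 mM NADPH, 100 nM GR.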

For test [3], the target named is Luciferin 4-monooxygenase (Photinus pyralis) (UniProt P08659). The test can be described thus: Primary firefly luciferase (FLuc) qHTS assay for identification of artifact compounds. (AID 1845220). Further: nearly all actives have a fitted effect of over 60% in size. In short, it runs like this: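 Titrated compounds were incubated 15 min at RT, protected from light, with luciferin and ATP at 10 uM; reaction started with 10 nM FLuc, luminescence imaged at 5 min, and concentration-response fitted by Hill equation.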

Test [4] has as its system Nanoluciferase (engineered Oplophorus gracilirostris luciferase). In words: Primary Nanoluciferase (NLuc) qHTS assay for identification of artifact compounds. (AID 1845222). Further: potency means the concentration at half of the fitted maximal effect. In short, it runs like this:
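qHTS format, against NLuc in S16 cell-conditioned medium. Nano-Glo substrate 1:100 was added after 15 min at room temperature. Luminescence was taken after a further 5 min.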

The nature of test [5]: Primary fluorescence-based thiol-reactive (MSTI) qHTS assay for identification of artifact compounds. (AID 1845221). Further: series mostly up to about 54 µM; nearly all actives have a fitted effect of over 65% in size. In short, it runs like this: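 Compounds were incubated 1 h at room temperature in the dark with the MSTI probe (4 uM) in PBS pH 7.4, 2% DMSO. Signals were normalized between Acetyl-MSTI and MSTI.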

Records with an inconclusive call do not appear. Active and inactive are the calls of the source. The call rests on the fitted dose curve; in most records, active means well fitted curve in the direction sought with a large enough effect; inconclusive means small, poorly fitted or top-dose-only effect, or another doubt; inactive means no such curve, though single readings can be large; an effect the other way counts as inactive or inconclusive.

Sequence of Glutathione peroxidase 1 (Homo sapiens) (P07203 whole entry, looked up): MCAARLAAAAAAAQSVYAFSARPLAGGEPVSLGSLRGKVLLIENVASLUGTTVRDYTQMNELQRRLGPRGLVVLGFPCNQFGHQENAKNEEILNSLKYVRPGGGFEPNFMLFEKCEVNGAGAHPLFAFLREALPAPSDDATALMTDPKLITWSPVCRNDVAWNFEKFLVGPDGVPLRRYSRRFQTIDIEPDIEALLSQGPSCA
Sequence of Phospholipid hydroperoxide glutathione peroxidase GPX4 (Homo sapiens) (P36969 whole entry, looked up): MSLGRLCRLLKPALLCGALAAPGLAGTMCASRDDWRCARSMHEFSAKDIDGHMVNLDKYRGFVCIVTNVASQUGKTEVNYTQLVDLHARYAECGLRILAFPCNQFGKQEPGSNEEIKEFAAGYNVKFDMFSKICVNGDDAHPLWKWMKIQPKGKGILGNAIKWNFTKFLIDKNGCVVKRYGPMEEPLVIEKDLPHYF

For `Cn1cc(C2=C(c3coc4ccccc34)C(=O)NC2=O)c2cc(Br)ccc21`, the Potency result in test [1], in test [2], in test [3] and in test [4] was “inactive” in each case.
For `CC(=O)OC(C)(C)/C=C/C(=O)C(C)(O)C1C(O)CC2(C)C3CC=C(C(C)(C)C(=O)O)C(CC(=O)O)C3(C)C(=O)CC12C` (stereo not given), the Potency entry in test [1], in test [2], in test [3], in test [5] and in test [4] was “inactive” each time.
Regarding `C=C1C(=O)OC2/C=C(\C)CC/C=C(\C=O)C(OC)C(OC(=O)C(C)CC)C12` (stereo not given), the Potency result in test [1], in test [2], in test [3] and in test [4] was “inactive” in each case.
Consider `OC1C=C2C3CN(Cc4cc5c(cc43)OCO5)C2CC1O` (stereo not given), for which the Potency result in test [1], in test [2], in test [3] and in test [4] was “inactive” throughout.
On to `COc1ccc2c(c1)C(C(=O)N(Cc1ccc(N(C)C)cc1)c1ccc(C(C)C)cc1)CCC2` (stereo not given), for which the Potency entry in test [1], in test [2], in test [3] and in test [4] was “inactive” throughout.
For the compound `O=C(Nc1nc2cc(C(F)(F)F)cc(NC3CC3)n2n1)c1cccnc1`, the Potency result in test [1], in test [2], in test [3], in test [5] and in test [4] was “inactive” in each case.
As for `O=C(NCCN1CCC(n2c(=O)[nH]c3ccccc32)CC1)c1ccc2ccccc2c1`, the Potency entry in test [1], in test [2], in test [3], in test [5] and in test [4] was “inactive” in each case.
As for `C=C1CC[C@@H](O)[C@]2(C)C[C@H]3OC(=O)C(=C)[C@H]3CC12` (stereo not given in full), the Potency result in test [1], in test [2], in test [3], in test [5] and in test [4] was “inactive” throughout.
Consider `O=C(NC1CCC1)c1ccc(C#Cc2cccc(F)c2)nc1`, for which the Potency entry in test [1], in test [2], in test [3], in test [5] and in test [4] was “inactive” each time.
On to `CS/C=C/C(=O)O[C@@H]1CCC2=CC(=O)C(=C(C)C)C[C@]2(C)[C@H]1C`, for which the Potency result in test [1], in test [2], in test [3], in test [5] and in test [4] was “inactive” throughout.
Consider `CN1CCN(S(=O)(=O)c2ccc(-c3cnc(N)c(C(=O)Nc4cccnc4)n3)cc2)CC1`, for which the Potency result in test [1], in test [2], in test [3], in test [5] and in test [4] was “inactive” each time.
On to `C=C(C)[C@@H]1CC[C@]2(C(=O)O)CC[C@]3(C(=O)O)[C@H](CCC4[C@@]5(C)CCC(=O)C(C)(C)C5CC[C@]43C)C12` (stereo not given in full), for which the Potency entry in test [1], in test [2], in test [3], in test [5] and in test [4] was “inactive” each time.
Turning to `O=C(Nc1ccnc(NC(=O)C2CC2)c1)c1c(Cl)cccc1Cl`, the Potency entry in test [1], in test [2], in test [3], in test [5] and in test [4] was “inactive” each time.
As to `Cc1nnc(-c2ccc(-c3ccc(C(=O)Nc4ccc(O)c(N5CCN(C)CC5)c4)cc3)c(C)c2)o1`, the Potency result in test [1], in test [2] and in test [3] was “inactive” throughout. The Potency in test [4] was 1510 nM (active).
Consider `CCC(CC)Nc1nc(C)c(-c2ccc(OC(F)(F)F)cc2OC)nc1OC`, for which the Potency entry in test [1], in test [2], in test [3] and in test [4] was “inactive” throughout.
Turning to `CC(C)(C)OC(=O)c1ncn2c1C(C)(C)Nc1ccccc1-2`, the Potency entry in test [1], in test [2], in test [3] and in test [4] was “inactive” each time.
Take `CC(C)=C[C@@H]1[C@H](CO[C@@H]2O[C@H](CO)[C@@H](O)[C@H](O)[C@H]2O)C1(C)C`: the Potency entry in test [1], in test [2], in test [3] and in test [4] was “inactive” each time.
With `O=S(=O)(Nc1ccccc1N1CCCCC1)c1ccc(Cl)s1`, the Potency entry in test [1], in test [2], in test [3] and in test [4] was “inactive” in each case.
Turning to `COc1cccc(-c2cc(F)ccc2C2Cc3nc(N)nc(C)c3C(=O)N2)n1` (stereo not given), the Potency entry in test [1], in test [2], in test [3], in test [5] and in test [4] was “inactive” each time.
As for `CC1CCCC[C@H]2C(=O)C=C[C@H](O)[C@@H]2CC(=O)O1` (stereo not given in full), the Potency entry in test [1], in test [2], in test [3] and in test [4] was “inactive” throughout.
For `CCCCNc1ncc(C(=O)NCc2ccc(-n3ccnc3)cc2)c(NC2CCC(O)CC2)n1` (stereo not given), the Potency entry in test [1], in test [2], in test [3] and in test [4] was “inactive” throughout.
On to `CCOc1cn(-c2ccc(F)cc2C)nc1C(=O)Nc1ccc(Oc2ccnc3cc(OC)c(OC)cc23)c(F)c1`, for which the Potency entry in test [1], in test [2], in test [3] and in test [4] was “inactive” throughout.
Take `COC(=O)C[C@H]1[C@]2(C)C3=C(C)[C@H](c4ccoc4)C[C@H]3O[C@@H]2[C@H](O)C2[C@](C)(C(=O)OC)C=CC(=O)[C@@]21C` (stereo not given in full): the Potency result in test [1], in test [2], in test [3] and in test [4] was “inactive” each time.
On to `Cc1c(C(=O)NCc2cccnc2)nn(-c2ccc(Cl)cc2Cl)c1-c1ccc(Cl)cc1`, for which the Potency result in test [1], in test [2], in test [3] and in test [4] was “inactive” each time.
Turning to `Cc1ccc(N2CCN(CCC3NC(=O)c4ccccc43)CC2)cc1C` (stereo not given), the Potency entry in test [1], in test [2], in test [3] and in test [4] was “inactive” throughout.
In the case of `CC(=O)O[C@]1(C(C)=O)CC[C@H]2[C@@H]3CCC4=CC(=O)CCC4=C3[C@@H](c3ccc(N(C)C)cc3)C[C@@]21C`, the Potency entry in test [1], in test [2], in test [3] and in test [4] was “inactive” throughout.
With `CC1CC(=O)C2=C(C1)C1OC1C1(O)C2C(=O)c2cccc(O)c2C1O` (stereo not given), the Potency result in test [1], in test [2], in test [3] and in test [4] was “inactive” each time.
As for `Cc1[nH]c(/C=C2\C(=O)Nc3ccc(F)cc32)c(C)c1C(=O)NCCN1CCCC1`, the Potency entry in test [1], in test [2], in test [3] and in test [4] was “inactive” throughout.
On to `CC(C)CCNC(=O)c1ccc2c(c1)nc(Nc1n[nH]c3ccc(-c4ccccc4OC(F)(F)F)cc13)n2C1CCC(O)CC1` (stereo not given), for which the Potency entry in test [1], in test [2], in test [3] and in test [4] was “inactive” throughout.
Take `NCCOc1cc(C(=O)Nc2cc(OCCN)c3ccccc3n2)nc(C(=O)Nc2cc(OCCN)c3ccccc3n2)c1`: the Potency result in test [1], in test [2], in test [3] and in test [4] was “inactive” throughout.
